Compound activity as filed in PubChem BioAssay.
KKLEB cytotox – counter-screen for CF NF-kB inhibitors: cytotoxicity; KKLEB CF airway cells viability, ATPlite luminescence, overnight; stronger effect = lower value; cells stimulated with P. aeruginosa culture filtrate; activity change (cytotoxicity), % at 5 µM; 360,000 compounds, 0.36% hits; AID 602141;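 active = corrected activity change at or below -50% at 5 µM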
TWEAK Fn14 block – blocks TWEAK-Fn14 interaction in a reporter cell assay | AID 1159606 | TWEAK-stimulated Fn14 reporter cells, luciferase luminescence, 8 h | 360,000 compounds, 2% hits | inhibition, % at 10 µM; in the data active = inhibition above about 50%
LGR2 antag – inhibitors of bursicon-induced Drosophila LGR2 receptor cAMP signaling. AID 720647. inhibition, % at 9.99 µM. HEK293 LGR2, CRE-luciferase, bursicon-stimulated, 4 h. 380,000 compounds, 0.35% hits;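 active = drop in luminescence signal, shown as inhibition above about 50% in the replicate tests, limit read from the data, passing the limit was not always enough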;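 note: agonist challenge used bursicon conditioned medium at about half maximal strength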
hiPSC survival – increases survival of single human iPS cells | hiPSC single-cell survival, ATPlite luminescence; 100% = ROCK inhibitor wells, 0% = DMSO | survival enhancement, % at 20 µM | 360,000 compounds, 0.044% hits | AID 602274; in the data active = survival enhancement above about 18%;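 note: cells exposed to compounds for 16 hours before the ATP read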
HIF-2a block – inhibitors of HIF-2a | 360,000 compounds, 0.72% hits | 786-0 RCC cells HIF-2a reporter, luciferase luminescence, overnight | inhibition, % at 18.8 µM;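 active = inhibition of the luminescence signal of 40% or more relative to plate controls, in a single-dose primary screen at 18.75 µM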
CF NFkB inh – inhibitors of cystic fibrosis induced NF-kB. inhibition, % at 5 µM. KKLEB NF-kB-GFP reporter, PAF-induced, GFP fluorescence overnight. 360,000 compounds, 0.86% hits;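 active = at least 50% inhibition at 5 µM, scaled per plate between neutral and stimulator controls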;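 note: PAF is a Pseudomonas aeruginosa culture filtrate used as stimulus; plate controls were PAF-stimulated DMSO wells for no effect and unstimulated DMSO wells for full effect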
* hit, by the source's call; ! = not confirmed by another sample. An excerpt weighted towards active compounds, which were near 2.3% of everything screened.

For Cc1cc(C)cc(NC(=O)Nc2ccc3c(c2)N(C)C(=O)CS3)c1 the results were KKLEB cytotox 1.3, TWEAK Fn14 block 44.4, LGR2 antag -4.5, hiPSC survival 1.8, HIF-2a block -48.8 and CF NFkB inh 23.8.
Screening C=CCOc1cccc(/C=C2\C(=O)N(Cc3ccc(C)cc3)C(C)=C2C(=O)OC)c1 returned KKLEB cytotox 3.2, TWEAK Fn14 block 10.5, LGR2 antag 31.8, hiPSC survival -3.0, HIF-2a block 62.6* and CF NFkB inh -4.6.
For C[C@@H]1CCCCO[C@H](CN(C)Cc2ccc(C(=O)O)cc2)[C@@H](C)CN([C@H](C)CO)C(=O)c2cc(NC(=O)Cc3ccccc3)ccc2O1 the results were LGR2 antag 4.0.
Screening O=S(=O)(c1cccc(NC(=S)N2CCN(c3cccc(Cl)c3)CC2)c1)C(F)F returned KKLEB cytotox -9.8, TWEAK Fn14 block 83.0*, LGR2 antag 14.4, hiPSC survival -2.4, HIF-2a block -34.6 and CF NFkB inh 17.4.
Screening COc1ccccc1C(=O)NNC(=O)c1cccc(O)c1 returned KKLEB cytotox 19.6, TWEAK Fn14 block 38.6, LGR2 antag 39.1, hiPSC survival -0.5, HIF-2a block -89.4 and CF NFkB inh -23.1.
C=CCN(c1ccccc1)S(=O)(=O)c1cccc(C(=O)Nc2nc3ccccc3[nH]2)c1 was read as KKLEB cytotox 0.5, TWEAK Fn14 block 53.8*, LGR2 antag -0.4, hiPSC survival -1.3, HIF-2a block 5.6 and CF NFkB inh 12.3.
Screening CCN1CCN(Cc2ccc(NC(=O)c3cc(NC(=O)C(=O)c4c[nH]c5ccccc45)cc(OC)c3)cc2C(F)(F)F)CC1 returned KKLEB cytotox 6.8, TWEAK Fn14 block 75.5*!, LGR2 antag -22.6, hiPSC survival -4.4, HIF-2a block -85.4 and CF NFkB inh -2.1.
`O=C(CSc1nc2ccccc2c(=O)n1Cc1ccco1)c1ccccc1` gave KKLEB cytotox -2.7, TWEAK Fn14 block 51.5*, hiPSC survival -0.7, HIF-2a block -133.2 and CF NFkB inh -12.5.
`Cc1ccnc(NC(=O)c2sc3ccccc3c2Cl)c1` gave KKLEB cytotox -75.2*, TWEAK Fn14 block 74.8*, LGR2 antag 86.7*, hiPSC survival -2.8, HIF-2a block -86.0 and CF NFkB inh -15.0.
For Cc1noc(C)c1S(=O)(=O)N(C)C[C@H]1Oc2ccc(NC(=O)Cn3cnnn3)cc2CC(=O)N([C@H](C)CO)C[C@H]1C the results were LGR2 antag -14.5.
O=C1[C@H](Oc2ccccc2)[C@@H](c2ccccc2)N1c1ccncc1 was read as KKLEB cytotox -28.6, TWEAK Fn14 block 65.0*, LGR2 antag 65.9*, hiPSC survival -3.1, HIF-2a block -69.9 and CF NFkB inh 48.9.
Cc1ccc(S(=O)(=O)Nc2ccc(O)c3ccccc23)c(C)c1 was read as KKLEB cytotox 0.8, TWEAK Fn14 block 34.9, LGR2 antag 18.0, hiPSC survival -0.5, HIF-2a block 10.0 and CF NFkB inh 39.1.
Screening O=C(C[C@@H]1C=C[C@@H](NC(=O)C2CCOCC2)[C@H](CO)O1)NCc1ccccc1Cl returned LGR2 antag -10.2.
`Cc1ccn2c(c1)nc(=S)n2C(=O)c1ccccc1` gave KKLEB cytotox -51.2*, TWEAK Fn14 block 98.4*, hiPSC survival -4.2, HIF-2a block 47.9* and CF NFkB inh -10.4.
Screening O=C(/C=C/c1ccccc1Cl)Nc1cccc(S(=O)(=O)NC2=NCCCCC2)c1 returned KKLEB cytotox 1.1, TWEAK Fn14 block 10.1, LGR2 antag -33.0, hiPSC survival -0.9, HIF-2a block -186.5 and CF NFkB inh -22.7.
For CNc1nc(N)c([N+](=O)[O-])c(NC2CCCCC2)n1 the results were KKLEB cytotox -22.1, TWEAK Fn14 block 18.3, LGR2 antag -14.4, hiPSC survival -0.6, HIF-2a block 12.7 and CF NFkB inh 49.9.
`Cc1cccc(NC(=O)c2ccc3c(=O)n4c(nc3c2)CCCCC4)n1` gave KKLEB cytotox -10.5, TWEAK Fn14 block 57.1*, LGR2 antag 16.9, hiPSC survival -0.3, HIF-2a block -94.2 and CF NFkB inh 2.2.
`Cc1ccc(S(=O)(=O)CCC(=O)OCC(=O)NC(=O)c2ccccc2)cc1` gave KKLEB cytotox -3.5, TWEAK Fn14 block 8.5, LGR2 antag 2.8, hiPSC survival 1.0, HIF-2a block 4.1 and CF NFkB inh 16.5.
CO[C@H]1CC[C@H]2CCOc3c(C#N)cccc3C(=O)N(C)[C@H](C)C(=O)N(C)C[C@H]1O2 was read as LGR2 antag -3.4.
For COCCCNC1=C(Cl)C(=O)c2ccccc2C1=O the results were KKLEB cytotox 18.0, TWEAK Fn14 block -5.9, LGR2 antag -3.3, hiPSC survival 0.1, HIF-2a block 84.3* and CF NFkB inh -32.7.
